Experimental findings from PubChem BioAssay (NCI) are described below.

Experiment in all cases: NCI-60 one-dose screen, 48 h (100 = growth as untreated, 0 = no growth, -100 = all killed)
What all share (conditions): 10 µM unless noted

Assay [1] deals with SK-MEL-2 melanoma.
Assay [2] has as its system SN12C renal.
Assay [3] has as its system UO-31 renal.
For assay [4], the system named is TK-10 renal.
In assay [5] the test system is ACHN renal.
Assay [6] has as its system CAKI-1 renal.
The subject of assay [7] is A498 renal.
For assay [8], the system named is CCRF-CEM leukemia.
Assay [9] deals with MOLT-4 leukemia.
For assay [10], the system named is EKVX NSCLC.

SMILES strings stand for the structures. This is part of a sample that, as a whole, favours compounds with a hit. Of some 83,000 tested, about 20% had one in any assay.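 Treatment: one concentration, 48 hours, 96-well format. Scoring: percent growth, with anything below 10 considered active.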 A number with no mark means an inactive call. Activity calls are given as the source filed them.

For `CC(=O)c1ccc(Nc2nc(SCC(C)C)nc(-c3ccc(F)cc3)c2C#N)cc1`, the growth in assay [1] was 109%; in assay [2], 110%; in assay [3] it was 115%; in assay [4], 123%; in assay [5] it was 104%; in assay [6] it was 115%. The growth in assay [7] was 117%; in [8], 107%; in assay [9] it was 107%.

Regarding `NS(=O)(=O)c1ccc(Nc2nc(N/N=C/CCc3ccccc3)nc(Nc3ccccc3)n2)cc1`, the growth in assay [1] was 105%; in [2], 105%; in assay [3] it was 84%; in assay [4], 105%; in assay [5], 101%; in assay [6], 96.9%. For the same compound, the growth was 86.4% in assay [7], 93.6% in assay [8] and 101% in [9].

In the case of `C#C[C@]1(O)CC[C@H]2[C@@H]3CC=C4c5sc(-c6cccc(O)c6)nc5CC[C@]4(C)[C@H]3CC[C@@]21C`, the growth was 7.48% (active) in assay [10]; -48.6% (active) in [2]; -30.4% (active) in assay [3]; 2.76% (active) in [4]; -58.7% (active) in [5]; -19.9% (active) in [6]. The growth in [7] was -66.9% (active); in [8] it was -31.8% (active); in assay [9] it was -11.8% (active).

Take `Cc1nc2ncc(-c3ccc4ncnc(NCc5ccccc5)c4c3)cc2[nH]1`: the growth in [10] is 25.3%; in assay [2], 32.3%; in assay [3], 45.4%; in assay [4] it was 22.6%; in assay [5], 64.9%; in assay [6], 19.3%. In addition, the growth is -18.2% (active) in [7], 68.5% in assay [8] and 45.2% in [9].

For `Cc1ccc(-c2cc3nc(C(Cl)Cl)nc(C)n3n2)cc1`, the growth in assay [10] was 92.3%; in [2], 113%; in assay [3] it was 80.9%; in assay [4] it was 166%; in assay [5], 87.4%; in [6] it was 96.4%. Moreover, the results for the growth in assay [7], in [8] and in assay [9] were 132%, 98.4% and 103%, respectively.

Regarding `COc1ccccc1-n1cc(C#N)c(N)c1C(=O)c1ccc(C)cc1`, the growth was 89.1% in assay [10]; 91.1% in [2]; 90% in [3]; 102% in assay [4]; 101% in [5]; 78.5% in assay [6]. Further, the growth is 74.9% in assay [7], 85.6% in assay [8] and 83.1% in assay [9].

As for `COc1ccc(CCOc2cc3c(cc2OC)CCN(C(=O)NCc2cocn2)C3c2ccc(C)cc2C)cc1` (stereo not drawn), the growth in [10] was 39.7%; in assay [2], 19.7%; in [3], 24.7%; in [4] it was 49.8%; in assay [5], 18.5%; in assay [6], 13.2%. For the same compound, the growth is -2.94% (active) in assay [7], 26.4% in assay [8] and 21.8% in assay [9].

`O=C1/C(=C/C=C/c2ccco2)SC(=S)N1c1ccccc1`: the growth in [10] was 81.2%; in assay [2], 79.1%; in assay [3], 42.9%; in assay [4], 95.5%; in assay [5] it was 67.3%; in [6], 86.8%. For the same compound, the growth in assay [8] is 41.3%; in assay [9], 60.2%.

Turning to `O=C(CSc1nnc(-c2ccc3nc(-c4ccccc4)[nH]c3c2)o1)Nc1ccc(C(=O)/C=C/c2ccccc2)cc1`, the growth was 106% in assay [10]; 98% in assay [2]; 87.4% in assay [3]; 110% in assay [4]; 102% in assay [5]; 103% in assay [6]. Besides, the values for the growth in assay [7] and in assay [9] were 95.9% and 93.2%, respectively.

As for `CC(O)c1cc2ccccc2c(=O)o1` (stereo not drawn), the growth in [10] was 102%; in [2] it was 101%; in assay [3], 89.9%; in assay [4] it was 105%; in assay [5], 102%; in assay [6] it was 91.5%. Besides, the growth was 1.19% (active) in assay [8] and 107% in assay [9].

With `Cc1ccc(-n2cc(/C=N/NC(=O)c3ccncc3)c(-c3ccc(S(C)(=O)=O)cc3)n2)cc1`, the growth in assay [10] was 95.2%; in assay [2] it was 89.4%; in assay [3], 80.4%; in assay [4], 118%; in [5], 98%; in assay [6], 90.2%. The growth in [7] was 88.2%; in assay [8], 84%; in assay [9], 70.4%.

Turning to `Cc1ccc(NC(=O)N[C@@H](Cc2cc(F)cc(F)c2)C(=O)NC2C(=O)N3C[C@H](O)C[C@H]3C(=O)N3CCCC[C@H]3C(=O)N[C@@H](CO)C(=O)N3C[C@H](C)C[C@H]3C(=O)O[C@H]2C)c(F)c1` (stereo partly drawn), the growth in [10] was 40.7%; in assay [2], 22%; in [3], 90.7%; in assay [4], 107%; in assay [5], 107%; in assay [6], 82.9%. The values for the growth in [8] and in assay [9] were 35.1% and 54.5%, respectively.

As for `Cc1ccc(CSc2nc(-c3ccc(Cl)cc3)c(C#N)c(N3CCOCC3)n2)cc1`, the growth in assay [10] was 95.1%; in [2], 98.1%; in assay [3], 86.1%; in assay [4], 105%; in [5], 98.9%; in [6], 76.4%. Also, the growth in assay [8] is 1.17% (active); in assay [9] it was 85%.

Take `O=C1/C(=C/C=C/c2ccco2)SC(=S)N1C1CCCCC1`: the growth was 93% in assay [10]; 83.4% in [2]; 85.6% in [3]; 106% in assay [4]; 96% in assay [5]; 93.1% in assay [6]. Also, the growth in assay [8] is 91.2%; in assay [9] it was 90.5%.

With `O=C(Cn1c(-c2ccccc2)nc2cc(Cl)c(Cl)cc21)N=Nc1c(O)[nH]c2ccc(Cl)cc12`, the growth in [10] is 75.5%; in assay [2], 89.8%; in assay [3], 73.7%; in assay [4], 104%; in assay [5], 74.3%; in assay [6] it was 70.2%. In addition, the figures for the growth in [8] and in [9] were -8.19% (active) and 72.3%, respectively.
